The record followed here is PubChem BioAssay (NCATS).

Values joined by “and” are separate entries in the source; they are usually repeats but may differ in a detail not shown here. Equal entries are not always repeated. Results filed as inconclusive are left out. Active and inactive are the calls of the source. Unless noted, calls follow the shape of the dose curve; as a rule, active = well fitted inhibition curve with a large enough effect; inconclusive = small, poorly fitted or top-dose-only effect; inactive = flat fitted curve, though single readings scatter.

Experiment [1] can be described thus: AP1 Signaling Pathway (AID 357; active = well fitted curve in either direction with a large enough effect, not every such curve was filed as active;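 also: ME-180 reporter cells stimulated with EGF at its EC50 level; % is scaled to controls: 0 for no effect and ±100 for the full control effect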). In short, it runs like this:
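Modulation of EGF-driven AP-1 transcription was assessed with a beta-lactamase reporter in ME-180 cells. Compound and EC50 EGF were co-incubated 5 hours at 37 °C before 2.5-hour CCF4 loading at room temperature and dual-emission reading.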

Experiment [2] concerns the target Cytochrome P450 1A2 (Homo sapiens) (UniProt P05177). The experiment is described as follows: p450-cyp1a2 (AID 410; calls by dose curve;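 also: -100% = full effect of reference inhibitor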). Put shortly: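 20nM CYP1A2, 100uM Luciferin-ME (=Km), 100mM KPO4; cpd 10 min RT; +NADPH regen, 60 min RT; stop/detect 20 min; luminescence. Normalized to furafylline 57 uM = full inhibition.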
Experiment [3] is described as follows: Stat Signaling Pathway (AID 446; active = well fitted curve in either direction with a large enough effect, not every such curve was filed as active;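 also: ME-180 cervical cancer cells given 40 pM IL-6 alongside compound; SIE-controlled beta-lactamase reporter measured as 460/530 nm FRET emission ratio; % is scaled to controls: 0 for no effect and ±100 for the full control effect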). Put shortly:
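Compound effects on IL-6-induced STAT reporter activity were measured in ME-180 cells. After overnight culture, cells were co-treated with 40 pM IL-6 for 5 hrs before beta-lactamase substrate loading at room temperature.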

Experiment [4] addresses Glucocorticoid receptor (Homo sapiens) (UniProt P04150). The experiment is described as follows: GR-GFP Redistribution (AID 450;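 active = compounds whose dose series gives a full or clear partial fitted curve of increased nuclear translocation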; also: potency is read from the fitted curve at half-maximal effect). The note with it: U2OS GR-GFP nuclear translocation, laser cytometry, 2 h.
The target is the same in experiment [5]. The experiment is described as follows: GR-EFC Redistribution (AID 451; calls by dose curve; also: potency is read from the fitted curve at half-maximal effect). As to conditions: CHO-K1 GR-EFC translocation, beta-gal luminescence, 2 h. Put shortly:
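CHO-K1 cells stably expressing nuclear-localized β-gal enzyme acceptor and GR fused C-terminally to the enzyme donor fragment; ligand-driven nuclear translocation restores β-gal by complementation. Compounds titrated up to 46 uM final, 2 h at 37 °C; luminescence read.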

Experiment [6] concerns the target Mitogen-activated protein kinase 10 (Mus musculus) (UniProt Q61831). The experiment is described as follows: JNK3 AlphaScreen Assay (AID 530; active = well fitted curve in either direction with a large enough effect, not every such curve was filed as active;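 also: kinase came from lysate of stimulated human HepG2 cells; signal reports phosphorylation of biotinylated GST-cJun 1-79 at Ser73 with 10 µM ATP; % is scaled to controls: 0 for no effect and ±100 for the full control effect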). Put shortly:
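Biotinylated GST-cJun(1-79) served as substrate for JNK3 in HepG2 lysates stimulated with IL-1beta and TNF-alpha. ATP was 10 uM final, pH 7.6. Ser73 phosphorylation was quantified by AlphaScreen (680 nm excitation).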

Experiment [7] concerns the target 3',5'-cyclic-AMP phosphodiesterase 4B (Homo sapiens) (UniProt Q07343). The experiment is described as follows: qHTS Assay for Inhibitors of PDE-IV (AID 607; active = well fitted activation curve with a large enough effect in the main read-out, with a control signal flat, not every such curve was filed as active; also: % of control where 0% means no effect). Put shortly: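 ACTOne HEK293 cells carry a modified cAMP-gated CNG channel and express endogenous PDE4; plated 1000 cells/well, compounds up to 22.9 uM final. Membrane-potential dye fluorescence (ex 535/em 590) was read; parental cells received 10 uM forskolin + 100 uM RO 20-1724.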

Experiment [8] can be described thus: qHTS Assay for Lipid Storage Modulators (AID 1519; calls by dose curve). The note with it: Drosophila S3 cells, BODIPY lipid droplet/cell ratio, laser cytometry, cells loaded with oleic acid; for activity change, negative = inhibition: at 25.7 µM (top of the series). In short, it runs like this: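 Cells seeded at 5,000 per well were treated with compounds over a concentration series and loaded with oleic acid (400 uM, as added). Lipid droplet fluorescence (488 nm excitation, 500-530 nm channel) was read by laser-scanning cytometry and normalized to 20 uM Triacsin C.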

The target of experiment [9] is Ubiquitin carboxyl-terminal hydrolase 1 (Homo sapiens) (UniProt O94782). The experiment in a line: Inhibitors of USP1/UAF1: Pilot qHTS (AID 504865).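 Also: rhodamine fluorescence freed from ubiquitin-rhodamine substrate followed over time; top concentration of the series differs between compounds; % is scaled to controls: 0 for no effect and ±100 for the full control effect; nearly all actives have a fitted effect of over 35% in size.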 In short, it runs like this: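 USP1/UAF1 complex (1nM) preincubated with compound 15 min at room temperature, then Ub-Rho substrate (150nM final) added. Fluorescence read kinetically at 480/540 nm, 6 reads every 60 seconds. Buffer: 50mM HEPES pH 7.8, 0.5mM EDTA, 0.1 mg/ml BSA, 1mM TCEP, 0.01% Tween-20.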

In experiment [10] the target is Luciferin 4-monooxygenase (Photinus pyralis) (UniProt P08659). The experiment is described as follows: Biochemical firefly luciferase enzyme assay for NPC (AID 624030).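 Also: purified P. pyralis luciferase at 10 nM with luciferin and ATP substrate; 0% = DMSO and -100% = full luciferase inhibition by PTC124 control; nearly all actives have a fitted effect of over 70% in size.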 In short, it runs like this:
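Counter-screen for direct inhibition of the luciferase enzyme by approved-drug library compounds, run at 10 nM enzyme in 50 mM Tris acetate (final). Luminescence was read within 5 min of enzyme-buffer addition and normalized to PTC124 versus DMSO (0%).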

Experiment [11] in a line: qHTS profiling for inhibitors of Plasmodium falciparum proliferation (AID 504749).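 Also: 0% = DMSO vehicle and full inhibition = artemisinin control; nearly all actives have a fitted effect of over 60% in size.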 The note with it: P. falciparum in erythrocytes, SYBR Green DNA, 72 h. Put shortly: (§1)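 Fluorescence of SYBR Green-bound parasite DNA, read at 485/535 nm, served as the growth measure. Infected erythrocytes were cultured with compound 72 h; artemisinin (0.29 uM) and DMSO wells defined the normalization range.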

Experiment [12] has as its system 3D7. The experiment is described as above. As to conditions: P. falciparum in erythrocytes, SYBR Green DNA, 72 h; series mostly up to 28.7 µM. In short, it runs like this: as §1
Experiment [13] concerns C2A. Described as above. The note with it: P. falciparum in erythrocytes, SYBR Green DNA, 72 h; series mostly up to 28.7 µM. Put shortly:
as §1

For experiment [14], the system named is CP211. The description is as above. As to conditions: P. falciparum in erythrocytes, SYBR Green DNA, 72 h; series mostly up to 28.7 µM. In short, it runs like this: as §1
For experiment [15], the system named is CP217. Described as above. The note with it: P. falciparum in erythrocytes, SYBR Green DNA, 72 h; series mostly up to 28.7 µM. Put shortly: as §1
Experiment [16] concerns CP252. Described as above. As to conditions: P. falciparum in erythrocytes, SYBR Green DNA, 72 h; series mostly up to 12.8 µM. In short, it runs like this: as §1
In experiment [17] the test system is CP262. The experiment is described as above. As to conditions: P. falciparum in erythrocytes, SYBR Green DNA, 72 h; series mostly up to 28.7 µM. In short, it runs like this: as §1
Experiment [18] relates to CP286. Described as above. As to conditions: P. falciparum in erythrocytes, SYBR Green DNA, 72 h; series mostly up to 28.7 µM. Put shortly:
as §1

Experiment [19] concerns ECU. The experiment is described as above. The note with it: P. falciparum in erythrocytes, SYBR Green DNA, 72 h; series mostly up to 28.7 µM. In short, it runs like this:
as §1

Experiment [20] in a line: NFAT Signaling Pathway (AID 444; active = well fitted curve in either direction with a large enough effect, not every such curve was filed as active;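 also: carbachol stimulus at about its EC50 of 1 µM final; % is scaled to controls: 0 for no effect and ±100 for the full control effect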). As to conditions: Jurkat NFAT-bla M1, carbachol, beta-lactamase ratio, 5 h; at 17.2 µM (top of the series). In short, it runs like this: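 Jurkat cells carrying an NFAT-driven β-lactamase reporter and co-transfected muscarinic M1 receptor were treated with compound plus carbachol (1 uM final, an EC50 level) for 5 h at 37 °C. CCF4 loading followed for 1 h at RT; 460/530 nm ratio gave %activity.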

Where [21] appears, read: measured here: cell count channel max response.
The mark [22] stands for this setting: measured here: lipid channel max response.
Setting [23] is: at 12.8 µM (top of the series), parasite line A.

Cytochrome P450 1A2 (Homo sapiens), sequence (P05177 whole entry, looked up): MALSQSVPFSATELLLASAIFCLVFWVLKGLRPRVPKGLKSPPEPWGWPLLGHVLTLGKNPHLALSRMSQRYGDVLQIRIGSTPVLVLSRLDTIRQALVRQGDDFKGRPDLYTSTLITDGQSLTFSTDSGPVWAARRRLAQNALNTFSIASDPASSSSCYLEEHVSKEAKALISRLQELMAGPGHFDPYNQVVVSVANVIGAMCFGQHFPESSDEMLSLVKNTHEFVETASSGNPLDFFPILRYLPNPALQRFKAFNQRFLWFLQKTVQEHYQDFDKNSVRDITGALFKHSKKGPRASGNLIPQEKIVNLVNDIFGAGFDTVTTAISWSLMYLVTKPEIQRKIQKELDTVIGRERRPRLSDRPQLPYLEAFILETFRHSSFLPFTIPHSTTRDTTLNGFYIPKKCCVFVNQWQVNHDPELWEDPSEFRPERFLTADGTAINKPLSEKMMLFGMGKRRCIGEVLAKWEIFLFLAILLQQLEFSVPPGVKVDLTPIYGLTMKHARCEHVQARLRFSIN
Luciferin 4-monooxygenase (Photinus pyralis), sequence (P08659 whole entry, looked up): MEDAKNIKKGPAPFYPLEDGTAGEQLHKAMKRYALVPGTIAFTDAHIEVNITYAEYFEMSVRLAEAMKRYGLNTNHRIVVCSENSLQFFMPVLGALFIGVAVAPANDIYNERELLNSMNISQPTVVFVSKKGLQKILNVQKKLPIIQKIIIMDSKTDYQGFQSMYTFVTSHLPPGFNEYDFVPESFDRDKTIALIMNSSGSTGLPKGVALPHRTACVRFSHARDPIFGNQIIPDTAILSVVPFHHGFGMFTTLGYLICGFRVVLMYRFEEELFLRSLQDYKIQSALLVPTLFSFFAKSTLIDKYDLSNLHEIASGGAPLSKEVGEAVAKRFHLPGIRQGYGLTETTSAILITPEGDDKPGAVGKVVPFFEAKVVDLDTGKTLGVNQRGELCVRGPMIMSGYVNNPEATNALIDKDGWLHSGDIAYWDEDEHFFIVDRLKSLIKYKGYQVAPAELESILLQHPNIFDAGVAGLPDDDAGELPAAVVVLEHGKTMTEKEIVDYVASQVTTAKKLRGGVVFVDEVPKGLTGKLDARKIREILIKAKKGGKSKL
Glucocorticoid receptor (Homo sapiens), sequence (P04150 whole entry, looked up): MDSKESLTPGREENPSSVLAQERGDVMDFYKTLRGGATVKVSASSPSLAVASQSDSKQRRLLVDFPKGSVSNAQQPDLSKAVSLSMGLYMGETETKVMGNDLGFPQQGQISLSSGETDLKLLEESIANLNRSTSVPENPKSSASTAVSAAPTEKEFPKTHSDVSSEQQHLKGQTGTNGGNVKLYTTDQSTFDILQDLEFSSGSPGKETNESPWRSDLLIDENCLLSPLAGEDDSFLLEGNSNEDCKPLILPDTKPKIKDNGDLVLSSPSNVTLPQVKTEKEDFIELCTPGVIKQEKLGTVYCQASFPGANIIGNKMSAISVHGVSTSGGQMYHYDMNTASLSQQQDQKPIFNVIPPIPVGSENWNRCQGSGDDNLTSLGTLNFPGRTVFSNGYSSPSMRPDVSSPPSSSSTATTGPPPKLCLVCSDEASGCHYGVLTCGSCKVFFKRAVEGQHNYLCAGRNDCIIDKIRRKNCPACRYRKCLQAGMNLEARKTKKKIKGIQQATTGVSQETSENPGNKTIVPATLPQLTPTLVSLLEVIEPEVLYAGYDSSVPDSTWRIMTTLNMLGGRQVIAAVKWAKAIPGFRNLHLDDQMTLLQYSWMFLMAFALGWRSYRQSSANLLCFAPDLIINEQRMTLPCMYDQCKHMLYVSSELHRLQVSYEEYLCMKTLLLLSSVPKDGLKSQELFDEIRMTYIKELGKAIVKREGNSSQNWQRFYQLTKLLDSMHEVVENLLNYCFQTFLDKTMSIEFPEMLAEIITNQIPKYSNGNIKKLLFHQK
Ubiquitin carboxyl-terminal hydrolase 1 (Homo sapiens), sequence (O94782 whole entry, looked up): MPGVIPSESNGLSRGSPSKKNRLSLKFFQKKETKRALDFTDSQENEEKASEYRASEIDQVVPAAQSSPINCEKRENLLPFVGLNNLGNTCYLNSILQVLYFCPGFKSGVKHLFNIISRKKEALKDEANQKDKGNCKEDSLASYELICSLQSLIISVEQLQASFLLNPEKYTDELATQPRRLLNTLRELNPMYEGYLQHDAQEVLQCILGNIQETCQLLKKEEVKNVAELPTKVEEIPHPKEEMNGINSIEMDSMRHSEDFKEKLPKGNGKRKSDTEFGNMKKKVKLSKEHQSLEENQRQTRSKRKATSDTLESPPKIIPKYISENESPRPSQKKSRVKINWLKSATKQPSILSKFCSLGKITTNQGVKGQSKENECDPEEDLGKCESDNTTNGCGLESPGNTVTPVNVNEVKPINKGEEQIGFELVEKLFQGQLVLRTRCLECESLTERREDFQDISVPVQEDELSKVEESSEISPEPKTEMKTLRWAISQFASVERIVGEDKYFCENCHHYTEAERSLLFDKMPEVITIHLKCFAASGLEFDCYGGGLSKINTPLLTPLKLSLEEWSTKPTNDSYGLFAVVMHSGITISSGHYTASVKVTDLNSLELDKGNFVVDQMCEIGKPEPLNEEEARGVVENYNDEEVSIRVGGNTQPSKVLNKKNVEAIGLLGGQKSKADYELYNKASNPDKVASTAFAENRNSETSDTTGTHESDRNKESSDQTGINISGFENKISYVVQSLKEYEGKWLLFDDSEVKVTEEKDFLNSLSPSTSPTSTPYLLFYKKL
3',5'-cyclic-AMP phosphodiesterase 4B (Homo sapiens), sequence (Q07343 whole entry, looked up): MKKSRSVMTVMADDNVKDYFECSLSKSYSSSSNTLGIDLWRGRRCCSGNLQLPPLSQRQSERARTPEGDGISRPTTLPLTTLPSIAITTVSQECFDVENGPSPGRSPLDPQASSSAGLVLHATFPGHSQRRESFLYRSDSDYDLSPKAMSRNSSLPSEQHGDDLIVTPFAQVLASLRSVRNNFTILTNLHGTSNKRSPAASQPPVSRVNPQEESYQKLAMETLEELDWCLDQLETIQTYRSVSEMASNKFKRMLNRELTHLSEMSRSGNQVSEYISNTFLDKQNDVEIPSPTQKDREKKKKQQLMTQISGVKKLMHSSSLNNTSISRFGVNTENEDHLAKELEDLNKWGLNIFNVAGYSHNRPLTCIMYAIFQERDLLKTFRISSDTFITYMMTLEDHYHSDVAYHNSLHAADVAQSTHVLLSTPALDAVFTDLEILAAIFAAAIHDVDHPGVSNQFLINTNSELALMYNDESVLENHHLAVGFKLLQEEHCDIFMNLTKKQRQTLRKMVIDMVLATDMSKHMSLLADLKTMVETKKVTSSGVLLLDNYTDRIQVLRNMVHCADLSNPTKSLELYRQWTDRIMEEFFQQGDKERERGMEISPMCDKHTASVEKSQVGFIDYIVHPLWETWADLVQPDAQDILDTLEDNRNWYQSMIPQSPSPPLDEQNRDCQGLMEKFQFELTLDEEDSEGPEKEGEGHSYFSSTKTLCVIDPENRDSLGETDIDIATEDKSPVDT

As to `C[N+]1([O-])[C@@H]2CC[C@H]1CC(OC(=O)[C@@H](CO)c1ccccc1)C2` (stereo partly drawn), the call in experiment [1], in [3] and in experiment [6] was inactive. Further, the Potency entry in experiment [2], in experiment [7], in [9], in experiment [10], in experiment [12] and in experiment [13] was “inactive” throughout. Further, the Potency entry in experiment [14], in experiment [15], in [16], in experiment [17], in experiment [18] and in experiment [19] was “inactive” throughout. Also, the Potency in experiment [4] and in experiment [5] was > 20.6 µM (inactive) throughout. The activity change, negative = inhibition in [8] was -4.15% (inactive). Further, the max response is 1.61% in experiment [8] (setting [21]) and -2.94% in [8] (setting [22]). Further, the activity, negative = inhibition was 1.56% (inactive) in experiment [11] (setting [23]) and -10% (inactive) in experiment [11] (at 12.8 µM (top of the series), parasite line B).

For `COc1ccc(OC)c([C@H](O)[C@H](C)N)c1`, the molecule was classed as inactive in experiment [1], in [3] and in experiment [6]. In addition, the Potency entry in [2], in experiment [7] and in experiment [9] was “inactive” each time. The Potency in experiment [4] was > 46 µM (inactive) and > 20.6 µM (inactive); in [5] it was > 46 µM (inactive) and > 20.6 µM (inactive). For the same molecule, the activity change, negative = inhibition in [8] is 1.13% (inactive). Also, the results for the max response in [8] (setting [21]) and in experiment [8] (setting [22]) were 7.1% and 6.97%, respectively.

For `CC1=C2[C@@H]3OC(=O)[C@@H](C)[C@@H]3CC[C@]2(C)C=CC1=O`, the result in [1], in experiment [3] and in [6] was inactive. For the same molecule, the activity change, negative = inhibition in [20] was -9.62% (inactive); in experiment [8] it was 0.607% (inactive). In addition, the Potency in [4] and in experiment [5] was > 20.6 µM (inactive) throughout. Moreover, the Potency entry in experiment [7], in experiment [9], in experiment [10], in experiment [12], in experiment [13] and in experiment [14] was “inactive” each time. Moreover, the Potency result in experiment [17], in experiment [18] and in experiment [19] was “inactive” each time. Further, the figures for the max response in experiment [8] (setting [21]) and in experiment [8] (setting [22]) were -1.82% and -3.78%, respectively. Besides, the activity, negative = inhibition in experiment [11] (at 28.7 µM (top of the series), parasite line A) is -27% (inactive); in [11] (at 28.7 µM (top of the series), parasite line B), -4.04% (inactive).

As to `CC(C)c1c(CN(C)[C@@H](C)Cc2ccccc2)n(C)n(-c2ccccc2)c1=O`, the molecule was classed as inactive in experiment [1], in experiment [3] and in experiment [6]. Further, the figures for the activity change, negative = inhibition in experiment [20] and in experiment [8] were -17.7% (inactive) and -3.14% (inactive), respectively. Moreover, the Potency in experiment [5] is > 20.6 µM (inactive). Further, the Potency result in experiment [7], in [10], in [12], in experiment [13], in experiment [14] and in [15] was “inactive” each time. The Potency result in [16], in experiment [17], in [18] and in [19] was “inactive” throughout. Moreover, the max response is -13.6% in experiment [8] (setting [21]) and -14.7% in [8] (setting [22]). In addition, the activity, negative = inhibition in [11] (setting [23]) was 6.98% (inactive).

As to `C(#CCN1CCCC1)CN1CCCC1`, the molecule was classed as inactive in [1], in [3] and in experiment [6]. The Potency entry in experiment [2], in experiment [7] and in [9] was “inactive” throughout. For the same molecule, the Potency in experiment [4] and in experiment [5] was > 20.6 µM (inactive) in each case. The activity change, negative = inhibition in experiment [8] is 0.99% (inactive). Moreover, the figures for the max response in [8] (setting [21]) and in experiment [8] (setting [22]) were 10.9% and 10.3%, respectively.
